According to PubChem BioAssay (NCI):
This is part of a sample that, as a whole, favours compounds with a hit. Of some 79,000 tested, about 15% had one in any assay. The source made the active and inactive calls. Cut-off read from the data, not from the text of the source: active = growth inhibition above about 70%; inactive = the rest.

assay: NCI Yeast Anticancer Drug Screen. Data for the cln2 rad14 strain (AID 165);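 note: 0% = growth equal to vehicle treated cultures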; conditions: S. cerevisiae cln2 rad14 strain, at 50.0 µM, active compounds read high
Outline: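 Compounds are applied to the cln2 rad14 yeast strain, and growth is then compared with that of vehicle-treated cultures to give inhibition.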

| SMILES | growth inhibition |
| --- | --- |
| COc1ccccc1N=Nc1c(O)ccc2cc(S(=O)(=O)O)ccc12 | 9.95% (inactive) |
| O=C(CC(=O)c1ccccc1O)c1ccccc1 | 40.5% (inactive) |
| CC(=O)Oc1ccc(Br)cc1C(=O)O | -26.9% (inactive) |
| Cc1ccccc1N=C(c1ccccc1)C1C(=O)c2ccccc2C1=O | 29% (inactive) |
| CC1SC(N)=NC1=O (stereo not given) | -2.15% (inactive) |
| O=C(O)C(O)c1ccccc1 (stereo not given) | -48% (inactive) |

assay: NCI Yeast Anticancer Drug Screen. Data for the bub3 strain (AID 167); conditions: S. cerevisiae bub3 mutant strain, at 50.0 µM, active compounds read high
Outline: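 Steps: expose the mutant yeast strain to compound; grow alongside vehicle-treated cultures; measure growth; express inhibition against the vehicle cultures.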

| SMILES | growth inhibition |
| --- | --- |
| CN(C)C(C)(C)CC(C)(C)C | 17.3% (inactive) |
| CN(C)CCN(C)CC(C)(C)C(=O)/C=C/c1ccc(Cl)cc1 | 19.7% (inactive) |
| OCC(O)C(O)C(O)C(O)/C=N/O (stereo not given) | -1.1% (inactive) |
| Cc1cccc([N+](=O)[O-])c1Cl | -30.8% (inactive) |
| CCN(CC)CCNc1ccc(CO)c2sc3ccccc3c(=O)c12 | -24.1% (inactive) |
| CC1CCC(C(=O)O)N1 (stereo not given) | -3.2% (inactive) |
| CC(C)(N)COS(=O)(=O)O | 9.25% (inactive) |
| Oc1ccccc1O | -1.6% (inactive) |
| CCCCN(CCCC)CCCO | -2.7% (inactive) |
| O=C(CCl)Nc1ccc2c(c1)C(=O)c1ccc(NC(=O)CCl)cc1C2=O | -21.2% (inactive) |
| CC(=O)Cc1cc(-c2cc(CC(C)=O)[nH]n2)n[nH]1 | -5.45% (inactive) |
| CCCC(C)OCC(=O)O (stereo not given) | -1.25% (inactive) |
| CN(C)C(=O)Oc1cccc([N+](C)(C)C)c1 | 0.2% (inactive) |
| N#CCCc1ccc(O)cc1 | -17.9% (inactive) |
| CCOc1ccc(Br)cc1/C=N\N=C\c1cc(Br)ccc1OCC | 4.25% (inactive) |
| O=C1NC(=O)C2C(=O)NC(=O)C1C21CCc2ccccc21 (stereo not given) | -41.9% (inactive) |
| O=C(/C=C\c1ccc(O)cc1)c1ccccc1 | 29.6% (inactive) |
| O=C1OC(=O)C2C1C1(Cl)C(Cl)=C(Cl)C2(Cl)C2C(=O)OC(=O)C21 (stereo not given) | 25.3% (inactive) |
| CC(C)CCCC(=O)O | -2.95% (inactive) |
| O=S(=O)(O)c1ccc(O)c2ccccc12 | 11.7% (inactive) |
| COc1ccc(C2OC(N)=C(O)C2=O)cc1OC (stereo not given) | -30.1% (inactive) |
| Cc1cc(O)ccc1O | 3.5% (inactive) |
| N#Cc1c(N)sc(=S)c2c1CCCC2 | -2.05% (inactive) |
| Nc1ccc(N)c([N+](=O)[O-])c1 | -14.8% (inactive) |
| CC1(C)OC(=O)C(c2ccsc2)C(=O)O1 | -7.05% (inactive) |
| C[N+](C)=c1ccc2nc3c(cc(Nc4ccccc4)c4ccccc43)oc-2c1 | 38% (inactive) |
| COCCOCCCl | -6.5% (inactive) |
| COc1cccc(Sc2ccc([N+](=O)[O-])c3no[n+]([O-])c23)c1 | 88.4% (active) |
| CCCCC1(CC)COC(CCC)OC1 (stereo not given) | -12.2% (inactive) |
